Source: PubChem BioAssay (Broad Institute)
Calb FLC – C. albicans growth inhibition with fluconazole, primary screen, CaCi-2 strain, Alamar Blue fluorescence. 300,000 tested, 0.57% active. C. albicans CaCi-2 (fluconazole-resistant clinical isolate) + fluconazole, 48 h. AID 1979, 2009. growth inhibition, % (test concentration not listed);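 active = growth inhibition above about 58% in most replicates, limit read from the data, passing the limit was not always enough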;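 also: all wells also contain fluconazole at 8 µg/ml as a sub-toxic cotreatment; 0% = median of DMSO wells and 100% = median of geldanamycin control wells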
Beta cell apopt – inhibitors of cytokine-induced beta cell apoptosis, primary screen, luminescence | INS-1E cytokine-induced death, ATP luminescence, 48 h; percent of positive-control rescue, neutral wells zero | protection from apoptosis, % (concentration not given with the values) | 300,000 tested, 0.8% active;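 active = Every replicate reaches about 75%, or at least half do and their mean reaches it too, limit read from the data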;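 also: 0% = cytokine-treated negative control wells and 100% = positive control rescue; higher means more ATP so stronger rescue from cytokine killing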
CSC inhib – cancer stem cell viability inhibitors, primary screen, luminescence. inhibition, % at 7.5 µM. cancer stem cell-like cells viability. AID 2717, 2010. 300,000 tested, 1.1% active; in the data active = inhibition above about 75%; tested in HMLE shEcad cells
Shn3 inh set2 – reduction of Shn3 3'UTR firefly luciferase signal, primary screen, Schnurri-3 inhibitor project, cell-based, Clone20 osteoblasts, set 2; inhibition, % at 12.5 µM; 360,000 tested, 0.52% active; Clone20 osteoblast Shn3 3'UTR firefly luciferase, 24 h;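 active = mean inhibition of at least 75% with every replicate also reaching 75%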;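 also: 0% = median of neutral control wells and 100% = pilot-screen positive control compound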
PfHsp90 yeast 2 – growth inhibition of PfHsp90-expressing yeast, primary screen, antimalarial PfHsp90 inhibitor project, S. cerevisiae, BacTiter-Glo luminescence, single point, set 2. BacTiter-Glo ATP, 48 h; yeast lacking PDR1 and PDR3 efflux regulators. inhibition, % at 9.4 µM. 310,000 tested, 0.32% active. AID 504621, 2011;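 active = every replicate shows inhibition above about 80%, whatever the replicate mean, limit read from the data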;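 also: 0% = DMSO neutral controls and 100% = 20 µM radicicol positive controls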
The depositor's hits bear a star. This is a sample that favours compounds with a hit; in the whole collection about 2.2% have one here.

How did COc1ccccc1N(CC(=O)N1CCCC1)S(=O)(=O)c1cc([N+](=O)[O-])ccc1Cl do in these assays?
Beta cell apopt: -0.8; CSC inhib: -0.7; Shn3 inh set2: 6.0; PfHsp90 yeast 2: 1.6

Results for C[C@@H]1CC[C@]2(C(=O)O)CC[C@]3(C)C(=CCC4[C@]56CC[C@@](O)(OC5)C(C)(C)C6CC[C@]43C)C2[C@H]1C (stereo not given in full) ?
Beta cell apopt: 2.8; CSC inhib: 96.1*; Shn3 inh set2: 2.1; PfHsp90 yeast 2: 14.6

How did CC(C)=C(C#N)c1nc2ccccc2s1 do in these assays?
Calb FLC: -15.8; Beta cell apopt: -5.6; CSC inhib: -4.0; Shn3 inh set2: -17.2; PfHsp90 yeast 2: -12.7

What do the screens show for `COc1ccc(-c2sc3cc4c(cc3c2C#Cc2cncn2C)OCO4)cc1`?
Beta cell apopt: -3.4; CSC inhib: 67.1; Shn3 inh set2: -3.6; PfHsp90 yeast 2: -30.1

What do the screens show for `Cc1ccc(C2(c3noc(CN(C)CC4CCCCO4)n3)CCCC2)cc1` (stereo not given)?
Calb FLC: -5.2; Beta cell apopt: 1.7; CSC inhib: -7.3; PfHsp90 yeast 2: -24.2

Results for COc1ccc(-c2sc3ccc(N4CCOCC4)cc3c2C#CC2(O)CCCCC2)cc1 ?
Beta cell apopt: 4.0; CSC inhib: 105.8*; Shn3 inh set2: -2.9; PfHsp90 yeast 2: -4.2

Results for CC(C)(C)OC(=O)N1CCCC(C(=O)Nc2ccc(C(=O)NCCc3ccccc3)cc2)C1 (stereo not given) ?
Shn3 inh set2: -15.8; PfHsp90 yeast 2: -24.1

What do the screens show for `CC(=O)Nc1ccc(NC(=O)CN(c2cccc([N+](=O)[O-])c2)S(C)(=O)=O)cc1`?
Calb FLC: -12.3; Beta cell apopt: 107.5*; CSC inhib: -17.4; Shn3 inh set2: -7.3; PfHsp90 yeast 2: 13.3

How did CCC(C)Sc1ccc(-c2nc3ccc(Cl)cn3c2NCc2ccccc2)cc1 (stereo not given) do in these assays?
Beta cell apopt: 54.5; CSC inhib: 8.6; Shn3 inh set2: -79.6; PfHsp90 yeast 2: 0.7

What do the screens show for `CCOC(=O)COc1cccc(C2NC(=O)c3ccccc3O2)c1` (stereo not given)?
Calb FLC: 0.5; Beta cell apopt: -7.1; CSC inhib: -3.4; Shn3 inh set2: -7.5; PfHsp90 yeast 2: -10.6

Results for O=C(NC(NC(=S)Nc1ccc(Cl)cc1Cl)C(Cl)(Cl)Cl)c1cccc([N+](=O)[O-])c1 (stereo not given) ?
Calb FLC: -8.8; Beta cell apopt: 96.8*; CSC inhib: 128.0*; Shn3 inh set2: 16.9

What do the screens show for `S=C(NCc1ccccc1)Nc1cccc(Cl)c1`?
Calb FLC: -1.5; Beta cell apopt: 0.5; CSC inhib: -3.7; Shn3 inh set2: 9.4; PfHsp90 yeast 2: -51.7

How did CC(=O)c1nn(-c2cccc(Br)c2)cc1C(=O)c1ccc(Br)cc1 do in these assays?
Calb FLC: -7.1; Beta cell apopt: 12.6; CSC inhib: -1.7; Shn3 inh set2: 12.2; PfHsp90 yeast 2: -32.9

Results for CCN(CC)c1ccc(/C=N/n2nnnc2N)c(O)c1 ?
Calb FLC: -1.6; Beta cell apopt: 4.0; CSC inhib: 25.3; Shn3 inh set2: -31.8

How did CCCCCCSc1ccc([C@H]2N[C@@](C)(C(=O)OC)[C@H]3C(=O)N(CC)C(=O)[C@@H]23)cc1 do in these assays?
Calb FLC: -3.9; Beta cell apopt: 33.3; CSC inhib: 77.6*; Shn3 inh set2: -6.7; PfHsp90 yeast 2: 25.6

What do the screens show for `N#Cc1ccc(-c2ccccc2)nc1SCC(=O)c1cccc(Cl)c1`?
Calb FLC: 2.5; Beta cell apopt: -7.4; CSC inhib: -15.5; Shn3 inh set2: -24.8; PfHsp90 yeast 2: -15.1

What do the screens show for `O=C1CC(c2ccccc2)CC(O)=C1C=Nc1cccc(Cl)c1` (stereo not given)?
Calb FLC: 19.3; Beta cell apopt: -20.9; CSC inhib: -1.4; Shn3 inh set2: 83.5; PfHsp90 yeast 2: 105.4*

What do the screens show for `CNC(=O)c1c(NC(=O)c2ccc(S(=O)(=O)N3CCCc4ccccc43)cc2)sc2c1CCN(C)C2`?
Calb FLC: -5.7; Beta cell apopt: 1.5; CSC inhib: 76.5*; Shn3 inh set2: 14.4; PfHsp90 yeast 2: -10.4

Results for O=C(O)CN1C(=O)/C(=C\c2cc(Br)ccc2OCc2ccc(F)cc2)SC1=S ?
Calb FLC: 1.5; Beta cell apopt: -11.8; CSC inhib: 41.2; Shn3 inh set2: 5.8; PfHsp90 yeast 2: -10.5

What do the screens show for `NNc1nc(-c2ccccc2Cl)nc2sc3c(c12)CCCC3`?
Calb FLC: -0.8; Beta cell apopt: 28.8; CSC inhib: 76.0*; Shn3 inh set2: -0.6; PfHsp90 yeast 2: -5.0

What do the screens show for `CN1/C(=C\C=O)C(C)(C)c2ccccc21`?
Calb FLC: 19.3; Beta cell apopt: 64.1; CSC inhib: 3.3; Shn3 inh set2: 19.2; PfHsp90 yeast 2: -21.8

What do the screens show for `O=C(CCN1CCN(c2ccccc2)CC1)N/N=C/c1ccc(O)c(O)c1O`?
Calb FLC: 113.8*; Shn3 inh set2: -4.8; PfHsp90 yeast 2: -2.2

How did CC(=O)NCCc1ccc(C(=O)COC(=O)c2cccs2)cc1 do in these assays?
Shn3 inh set2: -39.0

Results for COc1ccc(-c2cc3nc(C)n(N)c(=O)c3s2)cc1 ?
Calb FLC: -11.1; Beta cell apopt: 53.4; CSC inhib: 97.1*; Shn3 inh set2: 88.6*; PfHsp90 yeast 2: inconclusive

What do the screens show for `O=C(/C=C/c1ccccc1)Nn1c(-c2cccs2)nc2ccccc2c1=O`?
Calb FLC: 94.8*; Beta cell apopt: -0.9; CSC inhib: 1.2; Shn3 inh set2: -21.8

Results for COc1cccc2c1C(=O)c1c(O)c3c(c(O)c1C2=O)C[C@@](O)(C(C)=O)C[C@@H]3O[C@H]1C[C@H](N)[C@H](O)[C@H](C)O1 ?
Shn3 inh set2: 96.0*; PfHsp90 yeast 2: 48.9

How did CCC(/C=C1\Sc2ccc(OC)cc2N1CCO)=C\c1sc2ccc(OC)cc2[n+]1CCO do in these assays?
Beta cell apopt: 43.4; CSC inhib: 10.6; Shn3 inh set2: 15.0; PfHsp90 yeast 2: 48.8

Results for O=C1/C(=C/c2ccc(N3CCOCC3)o2)SC(=Nc2ccccc2)N1CCc1c[nH]c2ccccc12 ?
Calb FLC: 0.6; Beta cell apopt: 100.7*; CSC inhib: 85.0*; Shn3 inh set2: 96.9*; PfHsp90 yeast 2: 141.7*

What do the screens show for `Cc1ccc(CN2CCC(C)(Oc3ccc(Cl)cc3)C2)cc1` (stereo not given)?
Shn3 inh set2: 1.8

How did O=S(=O)(Nc1c(S(=O)(=O)c2ccccc2)c2nc3ccccc3nc2n1C1CCCCC1)c1ccccc1 do in these assays?
Calb FLC: -1.6; Beta cell apopt: 1.6; CSC inhib: 106.4*; Shn3 inh set2: 2.7; PfHsp90 yeast 2: -54.6

How did Cc1ccc(NC(=O)C2CCCC2)cc1Cl do in these assays?
Calb FLC: 13.1; Shn3 inh set2: -25.9; PfHsp90 yeast 2: 1.3

Results for Cc1nc2ccccc2n1Cc1ccc(Br)cc1 ?
Calb FLC: -18.5; Beta cell apopt: 96.1*; CSC inhib: -1.2; Shn3 inh set2: 81.2; PfHsp90 yeast 2: -7.5
